{
  "source": "PubChem BioAssay (Tox21)",
  "note": "Activity calls are given as the source filed them. A call without a number means that no potency is given here. Calls follow the shape of the dose curve; as a rule, active = well fitted inhibition curve with a large enough effect in the repeat runs (not every such curve was filed as active); inconclusive = weak or mixed curves; inactive = flat fitted curve, though single readings scatter.",
  "data": [
    {"target": "Thyrotropin-releasing hormone receptor (Homo sapiens) (UniProt P34981)", "sequence (P34981 whole entry, looked up)": "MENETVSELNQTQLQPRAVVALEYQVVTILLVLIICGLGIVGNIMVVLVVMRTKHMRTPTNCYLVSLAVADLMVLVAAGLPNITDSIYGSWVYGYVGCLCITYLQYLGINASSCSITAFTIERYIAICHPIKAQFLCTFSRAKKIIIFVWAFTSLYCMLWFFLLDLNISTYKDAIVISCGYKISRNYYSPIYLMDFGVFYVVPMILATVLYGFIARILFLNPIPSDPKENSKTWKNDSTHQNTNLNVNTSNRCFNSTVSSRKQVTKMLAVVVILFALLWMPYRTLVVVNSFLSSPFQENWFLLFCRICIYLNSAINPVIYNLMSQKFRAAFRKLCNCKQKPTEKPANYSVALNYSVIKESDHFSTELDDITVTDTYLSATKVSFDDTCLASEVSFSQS", "assay": "qHTS assay to identify small molecule antagonists of the thyrotropin-releasing hormone receptor (TRHR) signaling pathway (AID 1346877); also: potency is read from the fitted curve at half-maximal effect", "conditions": "TRHR-HEK293, TRH-induced calcium fluorescence, antagonist mode; series mostly up to 51.3 µM", "from_the_text": "National Center for Advancing Translational Sciences [NCATS]\nNIH Chemical Genomics Center [NCGC]\nU.S. Environmental Protection Agency [EPA]\nNational Institutes of Environmental Health Sciences [NIEHS]\nNational Toxicology Program [NTP]\nU.S. Food and Drug Administration [FDA]\nThyrotropin-releasing hormone (TRH) receptor (TRHR) is a G-protein-coupled receptor which binds the tripeptide thyrotropin releasing hormone. TRHR is found in the brain and, when bound by TRH, acts (through phospholipase C) to increase intracellular inositol trisphosphate. It plays a crucial role in the anterior pituitary where it controls the synthesis and secretion of thyroid stimulating hormone and prolactin. The TRHR-Hek293 assay is a cell-based assay, and it has the potential to screen G protein-coupled receptors. A compound/drug can either activate (agonist) or suppress (antagonist) GPCRs that can be monitored by levels of intracellular calcium. In this assay, the Tox21 10K compound library was screened to identify potential TRHR antagonists.\nTox21 Assay Protocol Summary:\nThe TRHR-Hek293 cells were dispensed at 1500cells/4uL/well in 1536-well black-clear bottom plates using a Multidrop dispenser. After the assay plates were incubated at a 37 C/5% CO2 incubator for 18 hours, 4 uL of Dye-Loading Solution was added to each well. The plates were incubated at 37 C for 2 hours. For agonist mode, 23 nL of compounds dissolved in DMSO, positive controls or DMSO only was transferred to the assay plate by a pin tool. The fluorescence intensity in the plates was measured using FDSS 7000EX kinetic plate reader for 3 min at 1 sec intervals. For antagonist mode, 23 nL of compounds dissolved in DMSO, positive controls or DMSO only was transferred to the assay plate by a pin tool. After 5 min incubation at room temperature, 1 uL of TRH was added on the top of the cell/compound mixtures to achieve a final agonist concentration of 1 nM. The fluorescence intensity in the plates was measured using FDSS 7000EX kinetic plate reader for 3 min at 1 sec intervals. Each test compound was measured at 15 concentrations and in triplicates.", "values": [
      {"compound": "NC1CCC(CC2CCC(N)CC2)CC1", "note": "(stereo not given)", "Potency": "inactive"},
      {"compound": "CN(C)c1ccc(N)cc1", "Potency": "inactive"},
      {"compound": "COc1ccc(Cc2nccc3cc(OC)c(OC)cc23)cc1OC", "Potency": "inactive"},
      {"compound": "Nc1ccc(N=Nc2ccccc2)cc1", "Potency": "inactive"},
      {"compound": "COP(=S)(OC)Oc1ccc([N+](=O)[O-])c(C)c1", "Potency": "inactive"},
      {"compound": "COC(=O)c1ccccc1S(=O)(=O)NC(=O)Nc1nc(C)nc(OC)n1", "Potency": "inactive"},
      {"compound": "NC(=O)C(Cl)Cl", "Potency": "inactive"},
      {"compound": "Clc1cc(Cl)c(-c2cc(Cl)c(Cl)cc2Cl)cc1Cl", "Potency": "inactive"},
      {"compound": "O=Cc1ccccc1", "Potency": "inactive"},
      {"compound": "O=[N+]([O-])c1cccc2cccc([N+](=O)[O-])c12", "Potency": "inactive"},
      {"compound": "Brc1ccc(Oc2ccc(Br)cc2Br)c(Br)c1", "Potency": "inactive"},
      {"compound": "O=[N+]([O-])c1ccc(Cl)c(Cl)c1Cl", "Potency": "inactive"},
      {"compound": "COc1ccc2c(c1OC)C(=O)O[C@@H]2[C@H]1c2cc3c(cc2CCN1C)OCO3", "Potency": "inactive"},
      {"compound": "CC(C)C(Br)C(=O)NC(N)=O", "note": "(stereo not given)", "Potency": "inactive"},
      {"compound": "CCOP(=S)(NC(C)C)Oc1ccccc1C(=O)OC(C)C", "note": "(stereo not given)", "Potency": "inactive"},
      {"compound": "Cc1ccccc1OP(=O)(Oc1ccccc1C)Oc1ccccc1C", "Potency": "inactive"},
      {"compound": "CCC(C)Br", "note": "(stereo not given)", "Potency": "inactive"},
      {"compound": "ClC(Cl)C(Cl)(Cl)Cl", "Potency": "inactive"},
      {"compound": "c1ccc(Nc2ccc(Nc3ccccc3)cc2)cc1", "Potency": "inactive"},
      {"compound": "O=S(=O)(O)F", "Potency": "inactive"},
      {"compound": "Oc1cc(Cl)c(Cl)c(Cl)c1Cl", "Potency": "inactive"},
      {"compound": "CN", "Potency": "inactive"},
      {"compound": "Cc1cc2c3c(c1)C(c1ccccc1)=N[C@@H](NC(=O)c1ccncc1)C(=O)N3CC2", "Potency": "inactive"},
      {"compound": "O=C1C2(Cl)C3(Cl)C4(Cl)C(Cl)(Cl)C5(Cl)C3(Cl)C1(Cl)C5(Cl)C24Cl", "note": "(stereo not given)", "Potency": "28.9 µM (active)"},
      {"compound": "Clc1ccc(C2(Cn3cncn3)OCCO2)c(Cl)c1", "Potency": "inactive"},
      {"compound": "C#CC1(O)CCCCC1", "Potency": "inactive"},
      {"compound": "Cc1nn(-c2cc(NS(C)(=O)=O)c(Cl)cc2Cl)c(=O)n1C(F)F", "Potency": "inactive"},
      {"compound": "N#Cc1c[nH]cc1-c1cccc2c1OC(F)(F)O2", "Potency": "inactive"},
      {"compound": "CCOP(=S)(OCC)SC(CCl)N1C(=O)c2ccccc2C1=O", "note": "(stereo not given)", "Potency": "inactive"},
      {"compound": "CCC[CH2][Sn]([CH2]CCC)([CH2]CCC)[CH2]CCC", "Potency": "inactive"},
      {"compound": "COc1ccc2c3c1O[C@H]1[C@H](O)CC[C@H]4[C@@H](C2)N(C)CC[C@@]341", "Potency": "inactive"},
      {"compound": "Fc1ccc(C(OCCN2CCN(CCCc3ccccc3)CC2)c2ccc(F)cc2)cc1", "Potency": "inactive"},
      {"compound": "COc1nc(C)nc(NC(=O)NS(=O)(=O)c2ccccc2Cl)n1", "Potency": "inactive"},
      {"compound": "CN1[C@@H]2CC[C@H]1CC(O)C2", "note": "(stereo not given in full)", "Potency": "inactive"},
      {"compound": "Nc1nc(N)nc(Cl)n1", "Potency": "inactive"},
      {"compound": "CCC(C)Nc1c([N+](=O)[O-])cc(C(C)(C)C)cc1[N+](=O)[O-]", "note": "(stereo not given)", "Potency": "inactive"},
      {"compound": "c1ccc2c(c1)cc1ccc3cccc4ccc2c1c34", "Potency": "inactive"},
      {"compound": "C#CCC1=C(C)C(OC(=O)C2C(C=C(C)C)C2(C)C)CC1=O", "note": "(stereo not given)", "Potency": "inactive"},
      {"compound": "CCOP(=S)(OCC)Oc1cc(C)nc(N(CC)CC)n1", "Potency": "inactive"},
      {"compound": "CC(Cc1ccccc1)N(C)Cc1ccco1", "note": "(stereo not given)", "Potency": "inactive"}
    ]}
  ]
}
